In PubChem BioAssay AID651965 (National Center for Advancing Translational Sciences (NCATS), 2013):
Hit rate of the full screen: of about 340,000 compounds, about 6,400 (1.9%) were called active. Not shown: some 4% with an inconclusive outcome. The call rests on the fitted dose curve; in most records, active means well fitted falling curve with a large enough effect; inconclusive means small, poorly fitted or top-dose-only effect; inactive means no such curve, though single readings can be large or run the other way. What follows is part of a selection rich in actives, with near analogues and random picks from the rest. Entries that show only a call come without a potency.

What follows are molecules tested against ATP-dependent Clp protease proteolytic subunit (Bacillus subtilis (strain 168)) (UniProt P80244) (assay: qHTS Assay for Activators of ClpP). Conditions: purified B. subtilis ClpP, FRET peptide cleavage, 20 min; series mostly up to 57.5 µM.
Chain of ATP-dependent Clp protease proteolytic subunit (Bacillus subtilis (strain 168)) (P80244 whole entry, looked up): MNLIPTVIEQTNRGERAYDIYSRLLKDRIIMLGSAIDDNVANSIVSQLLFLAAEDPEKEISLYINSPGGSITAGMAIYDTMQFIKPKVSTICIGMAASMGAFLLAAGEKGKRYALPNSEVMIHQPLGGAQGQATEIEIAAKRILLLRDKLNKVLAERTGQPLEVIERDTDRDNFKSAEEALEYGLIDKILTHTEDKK
How it was run: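 Purified B. subtilis ClpP, 10 microg/mL final in Tris/HCl pH8 with KCl, BSA, glycerol and Tween-20, cleaved an Abz/nitrotyrosine-quenched decapeptide. Fluorescence (ex 320, em 430) was read at 0 and 20 min at room temperature. Delta was normalized to 5.8 microM ADEP and DMSO/no-enzyme controls.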
Further: the source files actives as falling curves though it sought activators and does not explain the sign; nearly all actives have a fitted effect of over 65% in size.
Potency means the concentration at half of the fitted maximal effect.

Compound | Potency
CCC(C)(C)NC(=O)C(c1cccn1C)N(Cc1ccc(C)cc1)C(=O)Cn1nnc2ccccc21 (stereo not given) | 31.6 µM (active)
CCOP(=O)(OCC)C(Cc1ccccc1)N=C(c1ccccc1)c1ccccc1 (stereo not given) | inactive
N=c1oc2ccccc2cc1C(=O)NCc1ccccc1 | inactive
O=S(=O)(c1ccc(Br)cc1)c1nnn2c1nc(NC1CCCCCC1)c1sccc12 | inactive
COc1ccc(CCNC(=O)c2ccc3c(c2)nc(C)n3-c2ccc(Br)cc2)cc1OC | inactive
CCc1nc2ccc(C(=O)NC3CCN(Cc4ccccc4)CC3)cn2c1N(C)CCN1CCOCC1 | inactive
O=c1cc(CN2CCN(S(=O)(=O)/C=C/c3ccccc3)CC2)c2ccc(O)cc2o1 | 10 µM (active)
Cc1nn(-c2ccccc2)c(Cl)c1/C=C/C(=O)c1ccc(O)cc1 | inactive
O=C(OC1CCOC1=O)c1ccc(-c2nc3ccccc3s2)s1 (stereo not given) | 17.8 µM (active)
CC(C)CCN(C(=O)Nc1ccc(Cl)c(Cl)c1)C(C)c1cccs1 (stereo not given) | inactive
Cc1cc(=O)oc2cc(OC(C)C(=O)NCCc3ccc(S(N)(=O)=O)cc3)ccc12 (stereo not given) | inactive
COc1ccc(CC(=O)Nc2c(C(N)=O)oc3ccccc23)cc1 | inactive
FC(F)(F)c1cccc(-c2nc3ccccc3n2C(c2ccccc2)c2nc3ccccc3[nH]2)c1 (stereo not given) | inactive
CCCc1nc2c3ccccc3ccn2c1Cc1ccccc1C(F)(F)F | inactive
CCc1nc2c(OCCOc3ccccc3)cccn2c1N(C)C(=O)c1ccc(OC)cc1 | inactive
c1ccc(-n2nc3ccccc3n2)cc1 | 25.1 µM (active)
C=CCn1c(SCc2ccc(C(=O)NCCO)cc2)nc2ccccc2c1=O | inactive
COc1ccc(-n2c(-c3ccc(Cl)cc3)n[nH]c2=S)c(OC)c1 | inactive
O=C(NCc1cccnc1)c1ccc2nc([C@@H]3O[C@H](CO)[C@H](O)[C@H](O)[C@H]3O)[nH]c2c1 | inactive
CCCCOc1ccc(C(=O)NO)cc1 | inactive
CCOc1cc(C2C(C(=O)OC)=CN(C3CCCC3)C=C2C(=O)OC)cc(Br)c1O | 31.6 µM (active)
COc1cc(NC(=O)c2cccs2)ccc1NC(=O)c1ccccc1Cl | 14.1 µM (active)
CCOC(=O)c1c(NC(=O)c2cc(-c3ccc(Cl)cc3)on2)sc2c1CCCC2 | inactive
CCCCOc1ccc(NC(=O)c2cc3c(n(-c4ccc(Cl)cc4)c2=O)CCCC3=O)cc1 | inactive
CCOc1ccc(C(=O)NC2CCN(S(=O)(=O)CC)CC2)cc1 | inactive
Cc1ccc(-n2ncc3c(N4CCC(C(N)=O)CC4)ncnc32)cc1 | inactive
CC1=CC(C)(C)Nc2ccc(OC(=O)CN3C(=O)C4CCCCC4C3=O)cc21 (stereo not given) | inactive
CN(C)c1cc[n+](Cc2ccccc2)cc1 | inactive
O=C1NCC(c2ccccc2)(c2ccccc2)C(=O)N1 | inactive
CCc1nc2c(OCCOc3ccc(F)cc3)cccn2c1N(C)C(=O)c1ccccc1F | inactive
